In PubChem BioAssay AID1159580 (chemical genetic matrix, 2015):
About 2,000 (36%) of roughly 5,500 compounds were called active. Roughly 18% stayed inconclusive and do not appear here. No stated cut-off is given here; in the data, active means normalized growth mostly below about 0.91 (no sharp cut-off); inconclusive means no clear call, values can overlap the other calls; inactive means mostly above about 0.92. The list shows a part of the results.

Experiment: chemical genetic growth profiling, strain panel (AID 1159580);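 further: tested at 20 µM; growth read once vehicle control cultures reached saturation at 30 °C; 1 = growth at the plate median or of vehicle wells; lower values mean less growth of the strain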
Settings: growth OD

Measured: normalized growth

CC1[C@H](C)OC(=O)CC(O)CC(O)CC(O)CCC(O)C(O)C[C@]2(O)CC(O)C(C(=O)O)C(CC(OC3O[C@H](C)[C@@H](O)[C@H](N)[C@@H]3O)/C=C/C=C/C=C/C=C/CC/C=C/C=C/[C@H](C)[C@H]1O)O2 (stereo partly specified)
active: S. cerevisiae deletion strains, locus YKL009W, strain mrt4, active compounds read low 0.0887 | S. cerevisiae deletion strains, locus YKL068W, active compounds read low 0.0555 | S. cerevisiae deletion strains, locus YKL085W, strain MDH1 (second series), active compounds read low 0.0538 | S. cerevisiae deletion strains, locus YKL085W, strain MDH1, active compounds read low 0.0538 | S. cerevisiae deletion strains, locus YKL190W, strain CNB1, active compounds read low 0.193 | S. cerevisiae deletion strains, locus YKR001C, strain vps1, active compounds read low 0.0857 | S. cerevisiae deletion strains, locus YKR026C, strain gcn3, active compounds read low 0.0734 | S. cerevisiae deletion strains, locus YLL001W, strain dnm1, active compounds read low 0.759 | S. cerevisiae deletion strains, locus YLL026W, active compounds read low 0.446 | S. cerevisiae deletion strains, locus YLL041C, strain sdh2, active compounds read low 0.913 | S. cerevisiae deletion strains, locus YLR027C, strain aat2, active compounds read low 0.633 | S. cerevisiae deletion strains, locus YLR039C, strain RIC1, active compounds read low 0.0871 | S. cerevisiae deletion strains, locus YLR058C, strain SHM2, active compounds read low 0.374 | S. cerevisiae deletion strains, locus YLR102C, strain apc9, active compounds read low 0.283 | S. cerevisiae deletion strains, locus YLR113W, strain HOG1, active compounds read low 0.124 | S. cerevisiae deletion strains, locus YLR221C, strain rsa3, active compounds read low 0.36 | S. cerevisiae deletion strains, locus YLR258W, strain gsy2, active compounds read low 0.857 | S. cerevisiae deletion strains, locus YLR262C, strain YPT6 (second series), active compounds read low 0.799 | S. cerevisiae deletion strains, locus YLR262C, strain YPT6, active compounds read low 0.0948 | S. cerevisiae deletion strains, locus YLR268W, strain sec22, active compounds read low 0.119 | S. cerevisiae deletion strains, locus YLR330W, strain CHS5, active compounds read low 0.176 | S. cerevisiae deletion strains, locus YLR342W, strain FKS1 (second series), active compounds read low 0.126 | S. cerevisiae deletion strains, locus YLR342W, strain FKS1, active compounds read low 0.376 | S. cerevisiae deletion strains, locus YLR357W, strain rsc2, active compounds read low 0.123 | S. cerevisiae deletion strains, locus YLR370C, strain arc18, active compounds read low 0.0729 | S. cerevisiae deletion strains, locus YLR371W, strain rom2, active compounds read low 0.112 | S. cerevisiae deletion strains, locus YLR384C, strain iki3, active compounds read low 0.907 | S. cerevisiae deletion strains, locus YLR418C, strain cdc73, active compounds read low 0.202 | S. cerevisiae deletion strains, locus YML016C, strain PPZ1, active compounds read low 0.841 | S. cerevisiae deletion strains, locus YML032C, strain rad52, active compounds read low 0.333 | S. cerevisiae deletion strains, locus YML120C, strain ndi1, active compounds read low 0.0634 | S. cerevisiae deletion strains, locus YML124C, strain tub3, active compounds read low 0.103 | S. cerevisiae deletion strains, locus YMR058W, strain fet3, active compounds read low 0.318 | S. cerevisiae deletion strains, locus YMR078C, strain ctf18, active compounds read low 0.612 | S. cerevisiae deletion strains, locus YMR125W, strain sto1, active compounds read low 0.112 | S. cerevisiae deletion strains, locus YMR129W, active compounds read low 0.0795 | S. cerevisiae deletion strains, locus YMR223W, strain ubp8, active compounds read low 0.0876 | S. cerevisiae deletion strains, locus YMR231W, strain pep5, active compounds read low 0.839 | S. cerevisiae deletion strains, locus YMR263W, strain SAP30, active compounds read low 0.0585 | S. cerevisiae deletion strains, locus YMR307W, strain GAS1, active compounds read low 0.103 | S. cerevisiae deletion strains, locus YNL067W, strain RPL9B, active compounds read low 0.0572 | S. cerevisiae deletion strains, locus YNL071W, strain lat1, active compounds read low 0.885 | S. cerevisiae deletion strains, locus YNL128W, strain TEP1, active compounds read low 0.0617 | S. cerevisiae deletion strains, locus YNL153C, strain GIM3, active compounds read low 0.0492 | S. cerevisiae deletion strains, locus YNL183C, strain NPR1, active compounds read low 0.00104 | S. cerevisiae deletion strains, locus YNL209W, strain ssb2, active compounds read low 0.816 | S. cerevisiae deletion strains, locus YNL233W, strain BNI4, active compounds read low 0.135 | S. cerevisiae deletion strains, locus YNL248C, strain rpa49, active compounds read low 0.104 | S. cerevisiae deletion strains, locus YNL250W, strain rad50, active compounds read low 0.0643 | S. cerevisiae deletion strains, locus YNL271C, strain bni1, active compounds read low 0.0657 | S. cerevisiae deletion strains, locus YNL298W, strain CLA4, active compounds read low 0.0613 | S. cerevisiae deletion strains, locus YNL307C, strain MCK1, active compounds read low 0.0855 | S. cerevisiae deletion strains, locus YNL322C, strain KRE1 (second series), active compounds read low 0.695 | S. cerevisiae deletion strains, locus YNL322C, strain KRE1, active compounds read low 0.0469 | S. cerevisiae deletion strains, locus YNR052C, strain pop2, active compounds read low 0.0638 | S. cerevisiae deletion strains, locus YOL006C, strain TOP1, active compounds read low 0.276 | S. cerevisiae deletion strains, locus YOL147C, strain pex11, active compounds read low 0.111 | S. cerevisiae deletion strains, locus YOR001W, strain rrp6, active compounds read low 0.102 | S. cerevisiae deletion strains, locus YOR061W, strain CKA2, active compounds read low 0.41 | S. cerevisiae deletion strains, locus YOR069W, strain VPS5, active compounds read low 0.156 | S. cerevisiae deletion strains, locus YOR080W, strain dia2, active compounds read low 0.826 | S. cerevisiae deletion strains, locus YOR083W, strain WHI5, active compounds read low 0.798 | S. cerevisiae deletion strains, locus YOR106W, strain vam3, active compounds read low 0.284 | S. cerevisiae deletion strains, locus YOR136W, strain idh2, active compounds read low 0.221 | S. cerevisiae deletion strains, locus YOR144C, strain elg1, active compounds read low 0.123 | S. cerevisiae deletion strains, locus YOR184W, strain ser1, active compounds read low 0.0785 | S. cerevisiae deletion strains, locus YOR231W, strain MKK1, active compounds read low 0.105 | S. cerevisiae deletion strains, locus YOR265W, strain rbl2, active compounds read low 0.887 | S. cerevisiae deletion strains, locus YOR316C, strain cot1, active compounds read low 0.236 | S. cerevisiae deletion strains, locus YPL051W, strain arl3, active compounds read low 0.885 | S. cerevisiae deletion strains, locus YPL055C, strain LGE1, active compounds read low 0.0909 | S. cerevisiae deletion strains, locus YPL078C, strain atp4, active compounds read low 0.757 | S. cerevisiae deletion strains, locus YPL106C, strain sse1, active compounds read low 0.229 | S. cerevisiae deletion strains, locus YPL241C, strain CIN2, active compounds read low 0.182 | S. cerevisiae deletion strains, locus YPL256C, strain CLN2, active compounds read low 0.116 | S. cerevisiae deletion strains, locus YPR119W, strain clb2, active compounds read low 0.271 | S. cerevisiae deletion strains, locus YPR141C, strain kar3, active compounds read low 0.0655 | S. cerevisiae deletion strains, locus YPR163C, strain tif3, active compounds read low 0.152 | S. cerevisiae deletion strains, locus YPR167C, strain met16, active compounds read low 0.0932 | S. cerevisiae deletion strains, strain wtn01, active compounds read low 0.0877 | S. cerevisiae strains, strain wild type, active compounds read low 0.0547
inactive: S. cerevisiae deletion strains, locus YKL160W, strain elf1, active compounds read low 0.952 | S. cerevisiae deletion strains, locus YKR091W, strain srl3, active compounds read low 0.986 | S. cerevisiae deletion strains, locus YLR320W, strain mms22, active compounds read low 1 | S. cerevisiae deletion strains, locus YMR205C, strain PFK2, active compounds read low 0.916 | S. cerevisiae deletion strains, locus YNR049C, strain mso1, active compounds read low 0.951 | S. cerevisiae deletion strains, locus YOL012C, strain htz1 0.206 | S. cerevisiae deletion strains, locus YOR070C, strain gyp1, active compounds read low 0.95 | S. cerevisiae deletion strains, locus YOR270C, strain vph1, active compounds read low 0.837 | S. cerevisiae deletion strains, locus YOR290C, strain snf2, active compounds read low 1.01 | S. cerevisiae deletion strains, locus YPL240C, strain hsp82, active compounds read low 0.943
